Results on seven compounds are retold here after PubChem BioAssay (NCATS).

Results filed as inconclusive are left out. Unmarked numbers belong to inactive results. Activity calls are given as the source filed them. Calls come from the whole dose curve; as a rule, active = well fitted curve in the direction sought with a large enough effect; inconclusive = small, poorly fitted or top-dose-only effect, or another doubt; inactive = no such curve, though single readings can be large; an effect the other way counts as inactive or inconclusive.
% is set by controls: 0 for no effect and ±100 for the full control effect.

One experiment in a line: P-glycoprotein substrates identified in KB-3-1 adenocarcinoma cell line, qHTS therapeutic library screen (AID 1346986). Note: nearly all actives have a fitted effect of over 60% in size. Conditions: KB-3-1 parental cells viability, CellTiter-Glo, 72 h; series mostly up to 44.5 µM; activity change, negative = cytotoxicity: at the top concentration. Put shortly:
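Viability read by CellTiter-Glo after 72 h compound exposure in dose-response of KB-3-1 and KB-8-5-11 (P-gp-high) cells. Hits needed AC50 < 10 uM, >50% maximum response and curve class -1.1 to -2.4. Cherry-picks retested ± tariquidar, including pcDNA/MDR-19 HEK-293 pair.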
(In general: Quantitative high-throughput screening tests each substance at several concentrations.)
For `Nc1ncnc2n[nH]c(Nc3ccc(F)cc3)c12`, the Potency result is “inactive”. Take `O=C(O)Cc1ccccc1Oc1ccc(Cl)cc1Cl`: the outcome was inactive. On the same count and under the same terms, the value for `Cn1cnc2c(NCc3ccccc3)nc(NCCO)nc21` was “inactive”.

Another experiment can be described thus: P-glycoprotein substrates identified in KB-8-5-11 adenocarcinoma cell line, qHTS therapeutic library screen (AID 1346987). Note: nearly all actives have a fitted effect of over 65% in size. Conditions: KB-8-5-11 (P-gp overexpressing) viability, CellTiter-Glo, 72 h; series mostly up to 44.5 µM; activity change, negative = cytotoxicity: at the top concentration. An outline of the steps:
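Luminescence from CellTiter-Glo, read 5 min after addition, quantified survival of KB-8-5-11 (P-gp-overexpressing) cells exposed to compounds for 72 h. AC50 was derived from concentration-response curves.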
For `O=C(CCCCC(=O)Nc1c(I)cc(I)c(C(=O)O)c1I)Nc1c(I)cc(I)c(C(=O)O)c1I`, the “activity change, negative = cytotoxicity” value is -0.372%.

Consider `CC(=O)OCC(=O)[C@@]1(O)[C@H](OC(C)=O)C[C@H]2[C@@H]3CCC4=CC(=O)C=C[C@]4(C)[C@@]3(F)[C@@H](O)C[C@@]21C`, for which the “activity change, negative = cytotoxicity” value is 0.166%. `CCCCCC1Nc2cc(C(F)(F)F)c(S(N)(=O)=O)cc2S(=O)(=O)N1` (centres undefined): the “activity change, negative = cytotoxicity” value was 0.871%. For `O=C(O)Cc1ccccc1Oc1ccc(Cl)cc1Cl`, the outcome was inactive. In the case of `CCCCCCCCCCCC[N+](C)(C)Cc1ccccc1`, the “activity change, negative = cytotoxicity” value is -29.6%. As to `Cn1cnc2c(NCc3ccccc3)nc(NCCO)nc21`, the “activity change, negative = cytotoxicity” value is -3.12%.
